{
  "source": "PubChem BioAssay (NCATS)",
  "note": "Results filed as inconclusive are left out. Values without a mark were called inactive. Activity calls are given as the source filed them. Calls follow the shape of the dose curve; as a rule, active = well fitted curve in the direction sought with a large enough effect; inconclusive = small, poorly fitted or top-dose-only effect, or another doubt; inactive = no such curve, though single readings can be large; an effect the other way counts as inactive or inconclusive.",
  "data": [
    {"assay": "P-glycoprotein substrates identified in KB-3-1 adenocarcinoma cell line, qHTS therapeutic library screen (AID 1346986); also: nearly all actives have a fitted effect of over 60% in size", "settings": "KB-3-1 parental cells viability, CellTiter-Glo, 72 h; series mostly up to 44.5 µM; activity change, negative = cytotoxicity: at the top concentration", "in_short": "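Resistance attributable to P-gp was assessed by comparing AC50 in KB-8-5-11 with parental KB-3-1 and by tariquidar reversal. Cells were exposed 72 h and viability read by CellTiter-Glo.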", "values": [
      {"compound": "C/C=C/C1=CC2=C(CO1)C(=O)[C@](C)(O)[C@H](OC(=O)c1c(O)cc(OC)c(O)c1C)C2", "outcome": "inactive [at 17.4 µM]"},
      {"compound": "C[C@H]1C[C@H]2[C@@H]3CCC4=CC(=O)C=C[C@]4(C)[C@@]3(F)[C@@H](O)C[C@]2(C)[C@@]1(O)C(=O)COP(=O)(O)O", "outcome": "inactive"},
      {"compound": "N[C@H]1C[C@H]1c1ccc(-c2cccc(O)c2)cc1", "Potency": "inactive"},
      {"compound": "CC(C)CC(=O)O[C@@H]1OC=C(CO[C@@H]2O[C@H](CO[C@@H]3O[C@H](CO)[C@@H](O)[C@H](O)[C@H]3O)[C@@H](O)[C@H](O)[C@H]2O)[C@H]2C[C@H](O)[C@@H](CO)[C@@H]12", "outcome": "inactive [at 17.4 µM]"},
      {"compound": "C[C@]12C=CC(=O)C=C1CC[C@@H]1[C@@H]2[C@@H](O)C[C@@]2(C)[C@H]1CC[C@]2(O)C(=O)COC(=O)CCC(=O)O", "outcome": "inactive"}
    ]},
    {"assay": "P-glycoprotein substrates identified in KB-8-5-11 adenocarcinoma cell line, qHTS therapeutic library screen (AID 1346987); also: nearly all actives have a fitted effect of over 65% in size; as to activity change, negative = cytotoxicity: % is scaled to controls: 0 for no effect and ±100 for the full control effect", "settings": "KB-8-5-11 (P-gp overexpressing) viability, CellTiter-Glo, 72 h; series mostly up to 44.5 µM; activity change, negative = cytotoxicity: at the top concentration", "in_short": "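Steps: plate 500 KB-8-5-11 cells/well in DMEM + 10% FCS (colchicine removed); pin compounds in dose-response; incubate 72 h, 37 degree C, 5% CO2; add CellTiter-Glo, 5 min; read luminescence.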", "values": [
      {"compound": "CC1(C)NC2N(C1=O)c1ccccc1C2(O)CC(C(=O)O)n1cnc2ccccc2c1=O", "note": "(centres undefined)", "outcome": "inactive [at 17.3 µM]"},
      {"compound": "COc1c(C)c(C(=O)c2ccc(N)c(C(=O)O)c2)n2ccccc12", "Potency": "inactive"},
      {"compound": "O=C(O)c1cnn(-c2nc3cc(OC(F)(F)F)c(Cl)cc3[nH]2)c1", "outcome": "inactive"},
      {"compound": "C=CC(C)(CC/C=C(\\C)CC/C=C(\\C)CC(O)/C=C(\\C)C(=O)O)O[C@@H]1O[C@H](CO)[C@@H](O)[C@H](O)[C@H]1O[C@@H]1O[C@H](CO)[C@@H](O)[C@H](O)[C@H]1O", "note": "(some centres undefined)", "outcome": "inactive [at 17.3 µM]"},
      {"compound": "C=CC1(C)C=C2C(O)CC3C(C)(C(=O)O)CCCC3(C)C2CC1", "note": "(centres undefined)", "outcome": "inactive"},
      {"compound": "C=C1CCC2C(C)(C)CC(=O)CC2(C)C1CCC(C)CCOC(C)=O", "note": "(centres undefined)", "activity change, negative = cytotoxicity": "0.616%"},
      {"compound": "CC(C)=CC/C=C(/C)[C@H]1CC[C@]2(C)[C@@H]1[C@H](O)CC1[C@@]3(C)CC[C@H](O)C(C)(C)[C@@H]3[C@@H](O[C@@H]3O[C@H](CO)[C@@H](O)[C@H](O)[C@H]3O[C@@H]3O[C@@H](C)[C@H](O)[C@@H](O)[C@H]3O)C[C@]12C", "note": "(some centres undefined)", "outcome": "inactive [at 17.3 µM]"},
      {"compound": "C=C(C)C(C)C1OC23CC4(CO2)C(CCC2C5(C)CCC(OC6OCC(O)C(OC7OC(CO)C(O)C(OC8OCC(O)C(O)C8O)C7O)C6OC6OC(CO)C(O)C6O)C(C)(C)C5CCC24C)C3C(C)(O)C1OC(C)=O", "note": "(centres undefined)", "activity change, negative = cytotoxicity": "3.91% [at 9.29 µM]"},
      {"compound": "O=C(/C=C/c1ccc(O)c(O)c1)OCc1ccccc1O[C@@H]1O[C@H](CO)[C@@H](O)[C@H](O)[C@H]1O", "activity change, negative = cytotoxicity": "5.44% [at 17.3 µM]"},
      {"compound": "CC(=O)c1c(C)cc(O[C@@H]2O[C@H](CO)[C@@H](O)[C@H](O)[C@H]2O)cc1O", "outcome": "inactive"},
      {"compound": "CC(=O)OC1C(O)CC(O[C@@H]2O[C@H](CO)[C@@H](O)[C@H](O)[C@H]2O)C2CCC3C(=O)OC(c4ccoc4)CC3(C)C21", "note": "(some centres undefined)", "activity change, negative = cytotoxicity": "8.86% [at 17.3 µM]"},
      {"compound": "COc1cc(O[C@@H]2O[C@H](CO)[C@@H](O)[C@H](O)[C@H]2O)c(CCC(=O)OC[C@H]2O[C@@H](Oc3cc(OC)c(C4OC(=O)C(C)(O)C4O)cc3CCC(=O)O)[C@H](O)[C@@H](O)[C@@H]2O)cc1C1OC(=O)C(C)(O)C1O", "note": "(some centres undefined)", "outcome": "inactive [at 9.29 µM]"},
      {"compound": "CC1=CCC2C(C)(CO)CCCC2(CO)C1CO", "note": "(centres undefined)", "outcome": "inactive"},
      {"compound": "C/C=C/C=C/C=C/C(=O)O[C@@H]1C=C(CO)C(O)(C(=O)O)[C@@]2(C)CCCC(C)(C)[C@H]12", "note": "(some centres undefined)", "activity change, negative = cytotoxicity": "4.51% [at 17.3 µM]"},
      {"compound": "O=C(NN1CCCCC1)c1nn(-c2ccc(Cl)cc2Cl)c(-c2ccc(C#Cc3ccc(C(F)(F)F)cc3)s2)c1CNS(=O)(=O)N1CCCC1", "activity change, negative = cytotoxicity": "-4.08%"},
      {"compound": "CN1CC[C@@H](NC(=O)Nc2ccc(C#N)cc2)C[C@@H]1c1nc2ccccc2[nH]1", "activity change, negative = cytotoxicity": "1.99%"},
      {"compound": "C=C1C[C@@]23CC[C@@H]4[C@](C)(C(=O)O)CCC[C@@]4(C)C2=CC[C@H]1C3", "outcome": "inactive"},
      {"compound": "C/C=C/C1=CC2=C(CO1)C(=O)[C@](C)(O)[C@H](OC(=O)c1c(O)cc(OC)c(O)c1C)C2", "outcome": "inactive [at 17.3 µM]"},
      {"compound": "CC(NCc1ccc(OCc2cccc(F)c2)cc1)C(N)=O", "note": "(centres undefined)", "activity change, negative = cytotoxicity": "8.1%"},
      {"compound": "COc1cc(C2Oc3c(OC)cc(CCCO[C@@H]4O[C@H](CO)[C@@H](O)[C@H](O)[C@H]4O)cc3C2CO)ccc1O", "note": "(some centres undefined)", "activity change, negative = cytotoxicity": "0.807% [at 17.3 µM]"},
      {"compound": "C[C@@H]1C(=O)O[C@H]2CC34[C@H]5C[C@@H](C(C)(C)C)C36[C@@H](OC(=O)[C@@H]6O)OC4(C(=O)O5)[C@]21O", "note": "(some centres undefined)", "activity change, negative = cytotoxicity": "5.91%"},
      {"compound": "COc1ccc(C(OC2OC(CO)C(O)C(O)C2O)C(C)O)cc1", "note": "(centres undefined)", "outcome": "inactive"},
      {"compound": "Cc1[nH]cnc1C1CCN(c2nc3cccc4c3n2CCC4=O)CC1", "outcome": "inactive"},
      {"compound": "CC1=CC[C@]2(C(=O)O[C@@H]3O[C@H](CO[C@@H]4O[C@H](CO)[C@@H](O[C@@H]5O[C@@H](C)[C@H](O)[C@@H](O)[C@H]5O)[C@H](O)[C@H]4O)[C@@H](O)[C@H](O)[C@H]3O)CC[C@]3(C)C(CCC4[C@@]5(C)C[C@@H](O)[C@H](O)[C@@](C)(CO)C5CC[C@]43C)C2C1C", "note": "(some centres undefined)", "activity change, negative = cytotoxicity": "8.32% [at 9.29 µM]"}
    ]}
  ]
}
